Measurements published in PubChem BioAssay.
Several values for one entry are separate records, joined by “and”; a condition that tells them apart may be missing. Equal entries are not always repeated. For part of these data: Potency and affinity values are given separately. Activity calls are given as the source filed them.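 How the source made its calls, unless noted: active means thallium flux through the channel raised or lowered by more than 3 SD from vehicle-only wells, actives on both sides; inactive means the rest.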

Key:
[1] = compounds altering viability of human ES cells (AID 493140; call rule not given here;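 further: cells exposed to compounds for four days before counting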); conditions: human embryonic stem cell survival screen; stronger effect = higher value
[2] = P. berghei load reduction in hepatocytes – cell-based, HepG2, luciferase luminescence, HepG2 viability, primary screen (AID 624349; in the data active means parasite load remaining mostly below about 12%, no sharp cut-off; inactive means mostly above about 10%;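 further: 100% = mean of DMSO negative control wells on the same plate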); conditions: P. berghei liver stage in HepG2, luciferase luminescence, concentration not given here; parasite load remaining: stronger effect = lower value; viability: measured here: HepG2 viability without parasites
[3] = signal quenchers or enhancers, Cy5 substrate/SSB – biochemical, NIH Clinical Collection, E. coli SSB, artefact control for HCV NS3 helicase inhibitor project (AID 743268; call rule not given here); conditions: Cy5-oligo bound E. coli SSB, fluorescence interference
[4] = galactose survival enhancers in mitochondrial complex I cybrids – cell-based, galactose medium, ATP luminescence, primary screen (AID 1645843;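 active means z-score of at least 1.8 in each of two replicates, scored against plate mean and spread of sample wells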;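 further: positive z means more ATP and so rescue of galactose-driven cybrid death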); conditions: complex I mutant cybrid cells, 72 h, stronger effect = higher value
F380Y/beta1 = test: BK channel mutant inhibitors and activators – cell-based, U2OS BacMam, thallium flux, beta subunits, selectivity assay, profiling panel (AID 1259406); conditions: U2OS BacMam BK variants, at 30 µM;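 further: initial slope of Thallos dye fluorescence rise after thallium is added; log ratio against the mean of 0.3% DMSO vehicle wells on the same plate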
F380Y/beta4 = test: as above; conditions: U2OS BacMam BK variants, at 30 µM
R275C = test: as above; conditions: U2OS BacMam BK variants, at 30 µM
R275C/beta1 = test: as above; conditions: U2OS BacMam BK variants, at 30 µM
R275C/beta2Delta = test: as above; conditions: U2OS BacMam BK variants, at 30 µM
R275C/beta4 = test: as above; conditions: U2OS BacMam BK variants, at 30 µM
R275C/Slo1WT/beta2 = test: as above; conditions: U2OS BacMam BK variants, at 30 µM
[5] = blockers of polyQ-driven CASP3 activation – cell-based (AID 1583); conditions: polyglutamine-induced caspase-3 activation, cell assay; stronger effect = higher value;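 tested at 10 µM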
[6] = yeast 75Q aggregation reduction – 75Q-TubU reporter (AID 1593); conditions: Yeast 75Q polyglutamine aggregation reporter
[7] = restoration of touch response, mutant HTT neurons – whole organism, C. elegans mechanosensory neurons, N-terminal huntingtin (AID 1599); conditions: C. elegans polyQ-huntingtin mechanosensory neurons, stronger effect = higher value
[8] = blockers of cytochrome c efflux from mitochondria – biochemical, purified mitochondria (AID 1603); conditions: stronger effect = lower value;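 further: mouse liver mitochondria challenged with calcium chloride; signal normalized to the plate average as 100%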
[9] = polyglutamine aggregate formation blockers (AID 1604); conditions: polyglutamine-induced protein aggregation inhibition assay; stronger effect = higher value; tested at 2.5 µM
[10] = glutamate transport activators, MN-1 cells, MN-1 cell line (AID 1612); conditions: MN-1 motor neuron cells, stronger effect = higher value;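 further: tested at 1 µM final; 0% = mean of DMSO vehicle wells on each plate; positive means more glutamate uptake than control and negative means less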
[11] = 75Q-TubH aggregate inhibition, S. cerevisiae, yeast (AID 1616); conditions: S. cerevisiae 75Q-TubH polyglutamine aggregation suppression; stronger effect = higher value
[12] = modulation of C. elegans fzo-1 (AID 1259413; call rule not given here;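 further: fzo-1 mutant C. elegans worms in liquid wells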); conditions: C. elegans fzo-1 modulator screen, mean read-out; stronger effect = higher value

CC(=O)O[C@]1(C(C)=O)CC[C@H]2[C@@H]3C=C(C)C4=CC(=O)CC[C@]4(C)[C@H]3CC[C@@]21C
survival [1]: 3.08 (inactive)
parasite load remaining [2]: 111% (inactive) and 60.7% (inactive) and 27.2% (inactive)
viability [2]: 93.3% and 69.6% and 81%
fluorescence ratio [3]: 1.01 (inactive)
z-score [4]: 0.025 (inactive)
log fold change Tl+ flux (F380Y/beta1): 0.018 (inactive)
log fold change Tl+ flux (F380Y/beta4): -0.0433 (inactive)
log fold change Tl+ flux (R275C): -0.0376 (inactive)
log fold change Tl+ flux (R275C/beta1): 0.00523 (inactive)
log fold change Tl+ flux (R275C/beta2Delta): -0.00852 (inactive)
log fold change Tl+ flux (R275C/beta4): -0.0116 (inactive)
log fold change Tl+ flux (R275C/Slo1WT/beta2): 0.0254 (inactive)

CCN(CC)CC(=O)Nc1c(C)cccc1C
inhibition [5]: -3.43%
score [6]: 1.56
rescue above control [7]: -0.5
cytochrome c release ratio [8]: 1.13
inhibition of aggregation [9]: 87%
glutamate uptake change [10]: 0.81%
aggregation suppression score [11]: 1.18
survival [1]: 23.2 (inactive)
fluorescence ratio [3]: 1.01 (inactive)
mean signal [12]: 257 (inactive)
z-score [4]: 0.01 (inactive) and 0.715 (inactive) and 0.48 (inactive)
log fold change Tl+ flux (R275C): -0.00245 (inactive)
log fold change Tl+ flux (R275C/beta1): -0.022 (inactive)
log fold change Tl+ flux (R275C/beta2Delta): 0.00392 (inactive)

O=C1N=C(O)CN1/N=C/c1ccc(-c2ccc([N+](=O)[O-])cc2)o1
inhibition [5]: 24%
score [6]: 1.7
rescue above control [7]: -1.39
cytochrome c release ratio [8]: 0.66
inhibition of aggregation [9]: 71.6%
glutamate uptake change [10]: -2.24%
aggregation suppression score [11]: 1.1
survival [1]: 28.9 (inactive)
parasite load remaining [2]: 21.2% (inactive) and 82.2% (inactive) and 9.57% (inactive)
viability [2]: 47.1% and 91.4% and 102%
mean signal [12]: 232 (inactive)
z-score [4]: -0.315 (inactive) and -0.365 (inactive)

COc1cc2nc(N3CCN(C(=O)c4ccco4)CC3)nc(N)c2cc1OC
inhibition [5]: 16.5%
score [6]: 1.21
rescue above control [7]: -0.41
cytochrome c release ratio [8]: 1.07
inhibition of aggregation [9]: 70.4%
glutamate uptake change [10]: -22.2%
aggregation suppression score [11]: 1.01
survival [1]: 0.667 (inactive)
mean signal [12]: 236 (inactive)
log fold change Tl+ flux (R275C): -0.0502 (inactive)
log fold change Tl+ flux (R275C/beta1): -0.0587 (inactive)
log fold change Tl+ flux (R275C/beta2Delta): -0.0145 (inactive)

CNC(=O)Oc1ccc2c(c1)[C@]1(C)CCN(C)[C@@H]1N2C
inhibition [5]: 8.95%
score [6]: 1.22
rescue above control [7]: 1.05
cytochrome c release ratio [8]: 1.08
inhibition of aggregation [9]: 39.4%
glutamate uptake change [10]: -18.2%
aggregation suppression score [11]: 1.03
survival [1]: 7.25 (inactive)
z-score [4]: -0.835 (inactive) and -0.865 (inactive)

CC1(C)O[C@@H]2C[C@H]3[C@@H]4C[C@H](F)C5=CC(=O)C=C[C@]5(C)[C@H]4[C@@H](O)C[C@]3(C)[C@]2(C(=O)CO)O1
survival [1]: 3 (inactive)
parasite load remaining [2]: 33.4% (inactive) and 143% (inactive)
viability [2]: 88.6% and 103%
fluorescence ratio [3]: 1.07 (inactive)
z-score [4]: -1.48 (inactive)
log fold change Tl+ flux (F380Y/beta1): 0.017 (inactive)
log fold change Tl+ flux (F380Y/beta4): -0.0612 (inactive)
log fold change Tl+ flux (R275C): 0.00271 (inactive)
log fold change Tl+ flux (R275C/beta1): -0.0113 (inactive)
log fold change Tl+ flux (R275C/beta2Delta): -0.0208 (inactive)
log fold change Tl+ flux (R275C/beta4): 0.0291 (inactive)
log fold change Tl+ flux (R275C/Slo1WT/beta2): 0.0322 (inactive)

Cc1c(OCC(F)(F)F)ccnc1CS(=O)c1nc2ccccc2[nH]1 (stereo not given)
inhibition [5]: -8.62%
score [6]: 0
rescue above control [7]: 4.9
cytochrome c release ratio [8]: 0.73
inhibition of aggregation [9]: 29.4%
glutamate uptake change [10]: -0.46%
aggregation suppression score [11]: -0.00244
survival [1]: 14.6 (inactive)
fluorescence ratio [3]: 0.95 (inactive)
mean signal [12]: 250 (inactive)
z-score [4]: -1.12 (inactive) and -0.8 (inactive) and -0.405 (inactive)

CC(=O)S[C@@H]1CC2=CC(=O)CC[C@]2(C)[C@H]2CC[C@@]3(C)[C@@H](CC[C@@]34CCC(=O)O4)[C@H]12
survival [1]: 17.9 (inactive)
fluorescence ratio [3]: 0.99 (inactive)
z-score [4]: -0.25 (inactive) and 0.65 (inactive)
log fold change Tl+ flux (F380Y/beta1): 0.0461 (inactive)
log fold change Tl+ flux (F380Y/beta4): -0.0243 (inactive)
log fold change Tl+ flux (R275C): 0.0437 (inactive)
log fold change Tl+ flux (R275C/beta1): 0.0449 (inactive)
log fold change Tl+ flux (R275C/beta2Delta): 0.0485 (inactive)
log fold change Tl+ flux (R275C/beta4): 0.0567 (inactive)
log fold change Tl+ flux (R275C/Slo1WT/beta2): 0.0564 (inactive)

CCCN1C[C@H](CSC)C[C@@H]2c3cccc4[nH]cc(c34)C[C@H]21
inhibition [5]: 21.1%
score [6]: 1
rescue above control [7]: -1.5
cytochrome c release ratio [8]: 1.44
inhibition of aggregation [9]: 61.1%
glutamate uptake change [10]: -2.13%
aggregation suppression score [11]: 1.46
survival [1]: 12.4 (inactive)
fluorescence ratio [3]: 1.02 (inactive)
z-score [4]: 0.12 (inactive) and -0.1 (inactive)
log fold change Tl+ flux (R275C): -0.00135 (inactive)
log fold change Tl+ flux (R275C/beta1): -0.0389 (inactive)
log fold change Tl+ flux (R275C/beta2Delta): -0.00636 (inactive)

CCOC(=O)C1=C(COCCN)NC(C)=C(C(=O)OC)C1c1ccccc1Cl (stereo not given)
parasite load remaining [2]: 22.9% (inactive) and 39.3% (inactive) and 49.9% (inactive)
viability [2]: 107% and 67.5% and 111%
mean signal [12]: 214 (inactive)
z-score [4]: -0.815 (inactive) and -0.625 (inactive) and 0.7 (inactive)

C[C@@H]1C[C@H]2[C@@H]3CCC4=CC(=O)C=C[C@]4(C)[C@@]3(F)[C@@H](O)C[C@]2(C)[C@@]1(O)C(=O)CO
parasite load remaining [2]: 76.8% (inactive) and 55.7% (inactive)
viability [2]: 86.4% and 108%
fluorescence ratio [3]: 1.05 (inactive)
z-score [4]: 0.135 (inactive) and 0.555 (inactive)
log fold change Tl+ flux (F380Y/beta1): 0.0534 (inactive)
log fold change Tl+ flux (F380Y/beta4): -0.000275 (inactive)
log fold change Tl+ flux (R275C): 0.0247 (inactive)
log fold change Tl+ flux (R275C/beta1): 0.0605 (inactive)
log fold change Tl+ flux (R275C/beta2Delta): 0.000117 (inactive)
log fold change Tl+ flux (R275C/beta4): 0.0627 (inactive)
log fold change Tl+ flux (R275C/Slo1WT/beta2): 0.0456 (inactive)
